This is an account of results in PubChem BioAssay (NCI).

Among the test systems are NCI-H23 lung; NCI-H226 lung; NCI-H322M lung; HOP-62 NSCLC; NCI-H460 lung; HOP-92 NSCLC; NCI-H522 lung; A549/ATCC NSCLC; 786-0 renal; COLO 205 colon; DU-145 prostate; K-562 leukemia; MALME-3M melanoma; MDA-MB-231 breast; RXF 393 renal; SF-268 CNS; SF-295 CNS; SF-539 CNS; UACC-257 melanoma; M14 melanoma.
Holding throughout (test): NCI-60 one-dose screen, 48 h (100 = growth as untreated, 0 = no growth, -100 = all killed)
Conditions in all cases: 10 µM unless noted

The panel holds about 83,000 compounds, 20% with a hit somewhere; the sample as a whole holds those more often.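 Results are percent growth after 48 hours of single-concentration exposure. 100 means growth as in untreated cells, lower positive values show inhibition; negative values down to -100 show cell death.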 Values without a mark were called inactive. The source made the active and inactive calls. Rule for the calls: active = growth percent below 10; inactive = the rest.

Consider `CNS(=O)(=O)c1cccc(-c2ccc3c4c(n(C)c(=O)c3c2)-c2ccccc2C4=O)c1`, for which the growth was 43.9% in the assay with NCI-H23 lung; 33.1% with NCI-H226 lung; 92.8% in the assay with NCI-H322M lung; 22.2% in the assay on HOP-62 NSCLC; 7.51% (active) in the assay with NCI-H460 lung; 61.2% in the assay on HOP-92 NSCLC. Also, the growth in the assay on NCI-H522 lung is 49.3%; with A549/ATCC NSCLC, 24%; in the assay with 786-0 renal, 25.3%; in the assay on COLO 205 colon, 66.5%; in the assay with DU-145 prostate it was 20.7%; in the assay on K-562 leukemia it was 41.3%. The growth in the assay on MALME-3M melanoma was 55%; in the assay with MDA-MB-231 breast, 87.1%; in the assay on RXF 393 renal it was 96.5%; with SF-268 CNS, 58.6%; with SF-295 CNS it was 24.1%; in the assay with SF-539 CNS it was 53.8%. Also, the growth is 96.3% with UACC-257 melanoma and 60.1% with M14 melanoma.
As to `COc1ccc2oc(=O)cc(-c3c(C#N)c(N)n4nc(N)c(C#N)c4c3C#N)c2c1`, the growth was 102% in the assay on NCI-H23 lung; 95.4% with NCI-H226 lung; 96.8% in the assay with NCI-H322M lung; 90.9% with HOP-62 NSCLC; 101% in the assay with NCI-H460 lung; 97.3% in the assay with HOP-92 NSCLC. Moreover, the growth is 80.1% in the assay on NCI-H522 lung; 95% in the assay with A549/ATCC NSCLC; 103% in the assay with 786-0 renal; 108% in the assay with COLO 205 colon; 106% in the assay with DU-145 prostate; 86.4% with K-562 leukemia. Also, the growth with MALME-3M melanoma is 77.4%; in the assay with MDA-MB-231 breast, 104%; in the assay with RXF 393 renal it was 100%; with SF-268 CNS, 89.9%; in the assay on SF-295 CNS it was 103%; in the assay on SF-539 CNS, 98.2%. Moreover, the growth was 107% with UACC-257 melanoma and 111% with M14 melanoma.
Consider `O=C1CC23OC4ON=C(Br)C4C2C(O)c2ccccc2N13` (stereo not given), for which the growth in the assay with NCI-H23 lung is 87.9%; with NCI-H226 lung it was 97.7%; in the assay with NCI-H322M lung it was 96.8%; in the assay with HOP-62 NSCLC, 106%; with NCI-H460 lung it was 106%; with HOP-92 NSCLC, 107%. In addition, the growth is 79.6% in the assay on NCI-H522 lung; 103% in the assay on A549/ATCC NSCLC; 101% with 786-0 renal; 125% in the assay on COLO 205 colon; 105% with DU-145 prostate; 110% with K-562 leukemia. For the same compound, the growth in the assay on MALME-3M melanoma was 79.9%; with MDA-MB-231 breast, 98.8%; in the assay on RXF 393 renal, 115%; with SF-268 CNS it was 95.1%; in the assay with SF-295 CNS, 109%; with SF-539 CNS, 107%. Moreover, the growth in the assay on UACC-257 melanoma was 103%; with M14 melanoma it was 92.4%.
With `Cc1cc(C)n(-c2nc(-c3cccs3)c(C#N)c(=O)[nH]2)n1`, the growth in the assay on NCI-H23 lung is 97.6%; in the assay on NCI-H226 lung, 105%; in the assay on NCI-H322M lung, 92.1%; with HOP-62 NSCLC, 81.2%; with NCI-H460 lung, 96.8%; in the assay with HOP-92 NSCLC, 102%. For the same compound, the growth was 83.8% with NCI-H522 lung; 99.9% with A549/ATCC NSCLC; 93.1% in the assay on 786-0 renal; 111% in the assay with COLO 205 colon; 101% in the assay on DU-145 prostate; 87.4% in the assay with K-562 leukemia. Moreover, the growth was 92.6% in the assay with MALME-3M melanoma; 108% in the assay on MDA-MB-231 breast; 115% in the assay on RXF 393 renal; 82.3% in the assay with SF-268 CNS; 92.3% in the assay on SF-295 CNS; 97.5% with SF-539 CNS. Moreover, the growth with UACC-257 melanoma is 98.7%; with M14 melanoma it was 101%.
As to `Nc1cc(N)c(S(=O)(=O)O)cc1N=Nc1cc([N+](=O)[O-])ccc1O`, the growth in the assay on NCI-H23 lung was 94.5%; in the assay with NCI-H226 lung, 101%; in the assay on NCI-H322M lung, 94.9%; in the assay on HOP-62 NSCLC, 90.6%; in the assay with NCI-H460 lung, 104%; in the assay on HOP-92 NSCLC, 89.4%. The growth in the assay on NCI-H522 lung is 88.3%; with A549/ATCC NSCLC, 95.7%; in the assay with 786-0 renal it was 110%; with COLO 205 colon it was 108%; in the assay on DU-145 prostate it was 111%; in the assay with K-562 leukemia, 80.8%. Further, the growth is 103% with MALME-3M melanoma; 103% in the assay on MDA-MB-231 breast; 103% in the assay with RXF 393 renal; 102% in the assay on SF-268 CNS; 107% in the assay on SF-295 CNS; 102% in the assay with SF-539 CNS. For the same compound, the growth in the assay with UACC-257 melanoma was 99.2%; in the assay on M14 melanoma it was 100%.
As for `CC(/C=C/c1ccccc1)=N/NC(=O)c1ccncc1`, the growth was 98.2% in the assay on NCI-H23 lung; 104% in the assay on NCI-H226 lung; 99.7% in the assay with NCI-H322M lung; 103% in the assay with HOP-62 NSCLC; 102% in the assay on NCI-H460 lung; 77.8% in the assay on HOP-92 NSCLC. Besides, the growth in the assay on NCI-H522 lung was 92.9%; in the assay on A549/ATCC NSCLC it was 93.4%; with 786-0 renal it was 103%; in the assay on COLO 205 colon it was 119%; in the assay on DU-145 prostate it was 112%; in the assay with K-562 leukemia it was 100%. The growth with MALME-3M melanoma is 89.5%; in the assay with MDA-MB-231 breast, 105%; in the assay on RXF 393 renal, 113%; with SF-268 CNS, 102%; with SF-295 CNS it was 109%; with SF-539 CNS, 105%. The growth in the assay with UACC-257 melanoma is 89.8%; in the assay with M14 melanoma, 101%.
As to `N#Cc1c(-c2ccc(F)cc2)nc(N/N=C/c2c[nH]c3ccccc23)nc1N1CCOCC1`, the growth with NCI-H23 lung is 91.8%; in the assay with NCI-H226 lung, 125%; with NCI-H322M lung, 66.5%; in the assay on HOP-62 NSCLC, 69.6%; in the assay on NCI-H460 lung it was 16.5%; with HOP-92 NSCLC it was 68.1%. In addition, the growth in the assay with NCI-H522 lung is 46.3%; in the assay with A549/ATCC NSCLC, 47.1%; in the assay on 786-0 renal, -24.4% (active); in the assay on COLO 205 colon, 40.1%; in the assay with DU-145 prostate, 46.6%; in the assay with K-562 leukemia it was 5.72% (active). The growth in the assay with MALME-3M melanoma is -63.5% (active); in the assay on MDA-MB-231 breast it was 53.1%; in the assay with RXF 393 renal, -34.2% (active); in the assay on SF-268 CNS, 68.8%; with SF-295 CNS it was -17.4% (active); with SF-539 CNS it was 52.8%. Moreover, the growth in the assay with UACC-257 melanoma was -48.8% (active); in the assay on M14 melanoma, -0.73% (active).
